The text below walks through data of PubChem BioAssay AID624137 (Broad Institute, 2012).

About 360 (1.2%) of roughly 31,000 compounds were called active. The sample holds actives, similar compounds and a random draw of the others, so the mix is not that of the screen. The rule behind the calls is not given here.

The target in this experiment is DNA-binding protein inhibitor ID-4 (Homo sapiens) (UniProt P47928). In words: PubChem AID 624137.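 Note: a binder raises fluorescence above local background on the spot.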 As to conditions: small molecule microarray, Flag-ID4 binding, fluorescence F/B.
DNA-binding protein inhibitor ID-4 (Homo sapiens), sequence (P47928 whole entry, looked up): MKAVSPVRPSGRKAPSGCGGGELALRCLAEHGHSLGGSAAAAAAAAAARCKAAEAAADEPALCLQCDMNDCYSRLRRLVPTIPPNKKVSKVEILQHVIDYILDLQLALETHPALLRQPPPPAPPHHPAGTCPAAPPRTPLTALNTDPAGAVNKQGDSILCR
With `c1cncc(CNCCc2c[nH]c3ccccc23)c1`, the call was active. To `Cc1cc(OCc2cc(C(=O)O)oc2C)c2c3c(c(=O)oc2c1)CCCC3` belongs “inactive”. Under `COc1ccc2[nH]cc(CCNCc3ccc(Br)cc3)c2c1` stands “inactive”; under `Cc1ccc(OC(=O)N(C)C[C@@H]2OCc3cnnn3CCCC(=O)N([C@H](C)CO)C[C@@H]2C)cc1`, “inactive”.

With `COC(/C=C/CC/C=C/C(=O)O)C(O)C(C)C(O)/C(C)=C/C(C)C(=O)CCCC1CC(=O)NC(=O)C1` (stereo not given), the outcome was inactive.
